The results in this text go back to PubChem BioAssay (NCATS).

Inconclusive results are not listed. A number with no mark means an inactive call. Active and inactive are the calls of the source. Calls come from the whole dose curve; as a rule, active = well fitted curve in the direction sought with a large enough effect; inconclusive = small, poorly fitted or top-dose-only effect, or another doubt; inactive = no such curve, though single readings can be large; an effect the other way counts as inactive or inconclusive.

Assay [1] concerns the target Cellular tumor antigen p53 (Homo sapiens) (UniProt P04637). The assay is described as follows: Primary qHTS for small molecule compounds that upregulate eGFP-tagged delta133p53alpha (in N-terminal) cells. (AID 2060322).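 For activation: cells pre-induced with doxycycline then dosed without doxycycline; series mostly up to about 56 µM; 0% = DMSO vehicle and 100% = reference activator.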 Note: nearly all actives have a fitted effect of over 75% in size. Note: potency is the fitted concentration of half-maximal effect. Particulars: NCI-H358 eGFP-delta133p53alpha fluorescence, 24 h; activation: stronger effect = higher value. The procedure, abridged: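 NCI-H358 cells pre-induced 24 h with 10 ng/ml doxycycline for eGFP-delta133p53alpha, plated dox-free and exposed 24 h at 37C to titrated compounds. Fixed, Hoechst-stained; gated GFP peak intensity by laser scanning cytometry, normalized to DMSO (0%) and 57.5 uM 5-azacytidine (100%).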

Assay [2] addresses Aldehyde dehydrogenase, mitochondrial (Homo sapiens) (UniProt P05091). The assay is described as follows: qHTS for Inhibitors of the Aldehyde Dehydrogenase Family (ALDH2) Primary screen (AID 2061308).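 Note: plate controls were vehicle for no effect and reference inhibitor for full effect; nearly all actives have a fitted effect of over 55% in size.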
Assay [3] concerns the target Retinaldehyde dehydrogenase 3 (Homo sapiens) (UniProt P47895). The assay is described as follows: qHTS for Inhibitors of the Aldehyde Dehydrogenase Family (ALDH1A3) Primary screen (AID 2061315).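 Note: plate controls were DMSO vehicle for no effect and reference inhibitor for full effect.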

Sequence of Cellular tumor antigen p53 (Homo sapiens) (P04637 whole entry, looked up): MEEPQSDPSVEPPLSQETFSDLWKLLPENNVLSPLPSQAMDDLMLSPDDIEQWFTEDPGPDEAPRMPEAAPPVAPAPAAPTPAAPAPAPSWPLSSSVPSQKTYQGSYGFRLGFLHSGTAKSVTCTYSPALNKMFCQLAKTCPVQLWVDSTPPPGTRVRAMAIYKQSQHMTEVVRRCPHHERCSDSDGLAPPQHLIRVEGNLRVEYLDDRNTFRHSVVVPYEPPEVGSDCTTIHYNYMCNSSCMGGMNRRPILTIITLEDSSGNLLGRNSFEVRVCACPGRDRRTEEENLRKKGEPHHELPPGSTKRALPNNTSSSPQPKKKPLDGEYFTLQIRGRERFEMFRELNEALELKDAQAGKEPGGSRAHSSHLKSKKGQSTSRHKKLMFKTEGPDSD

Take `C=C1C(=O)O[C@H]2C3=C(C)CCC[C@]3(C)C(=O)C[C@@H]12`: in assay [1], the Potency was 15.1 µM (active). The Potency result in assay [2] and in assay [3] was “inactive” in each case.

Regarding `COc1cc(C)c(C(=O)O[C@@H]2[C@H](O)[C@@H](CO)O[C@H]2n2ccc(=O)[nH]c2=O)c(OC)c1`, in assay [1], the activation was -5.34%. For the same compound, the Potency result in assay [2] and in assay [3] was “inactive” throughout.

Take `C=CC(C)(C)C1(CC2NC(=O)C3CCCN3C2=O)C(=O)Nc2cc3c(cc21)C=CC(C)(C)O3` (stereo not drawn): in assay [1], the activation is 6.87%. The Potency result in assay [2] and in assay [3] was “inactive” in each case.

In the case of `NS(=O)(=O)Nc1ncnc(OCCOc2ncc(Br)cn2)c1-c1ccc(Br)cc1`, the activation in assay [1] is 18.1%. Also, the Potency entry in assay [2] and in assay [3] was “inactive” each time.

As to `CC(C)C[C@H](CC(=O)NO)C(=O)N[C@@H](Cc1ccc2ccccc2c1)C(=O)N[C@@H](C)C(=O)NCCN`, the activation in assay [1] was -11.7%. In addition, the Potency result in assay [2] and in assay [3] was “inactive” each time.

With `COc1cc(C)c(C(=O)Oc2cc(C)c(C(=O)Oc3cc(C)c(C(=O)NC(C)C(=O)O)c(O)c3)c(O[C@@H]3O[C@H](CO)[C@@H](O)[C@H](O)[C@H]3OC(C)=O)c2)c(OC)c1` (stereo partly drawn), in assay [1], the activation was -7.63%. Further, the Potency entry in assay [2] and in assay [3] was “inactive” in each case.

With `Nc1nc(Nc2ccc(S(N)(=O)=O)cc2)n(C(=S)Nc2c(F)cccc2F)n1`, in assay [1], the Potency is 2.13 µM (active). Further, the Potency result in assay [2] and in assay [3] was “inactive” throughout.

As for `Cc1ncc(CCCN(C)C)cc1Nc1ncc2c(n1)-c1ccc(C(F)(F)F)cc1NC(=S)C2`, in assay [1], the activation was 22.3%. Moreover, the Potency entry in assay [2] and in assay [3] was “inactive” in each case.

As to `Cc1nc(NC(=O)N2CCCC2C(N)=O)sc1-c1csc(C(C)(C)C)n1` (stereo not drawn), in assay [1], the activation was 16.1%. In addition, the Potency entry in assay [2] and in assay [3] was “inactive” throughout.

Consider `CCc1cc(S(=O)(=O)O)c2cc(C(C)C)cccc1-2`, for which the activation in assay [1] is 4.33%. Also, the Potency result in assay [2] and in assay [3] was “inactive” throughout.

Turning to `C=C(C)C1CCC2(C(=O)O)CCC3(C(=O)O)C(CCC4C5(C)CCC(O)C(C)(C(=O)O)C5CCC43C)C12` (stereo not drawn), the activation in assay [1] was -3.82%. Moreover, the Potency result in assay [2] and in assay [3] was “inactive” each time.

Take `C=C1C(OC(C)=O)CCC2(C)CC3(O)OC(=O)C(C)=C3CC12` (stereo not drawn): in assay [1], the activation is -3.57%. In addition, the Potency entry in assay [2] and in assay [3] was “inactive” in each case.

On to `CC(=O)C12OC(C)(C)OC1CC1C3CCC4=CC(=O)C=CC4(C)C3(F)C(O)CC12C` (stereo not drawn), for which the activation in assay [1] is -9.67%. Further, the Potency result in assay [2] and in assay [3] was “inactive” throughout.

For `Cc1ccc(S(=O)(=O)N2CCC[C@H]2c2ccc(F)cc2)cc1`, the activation in assay [1] is 8.93%. Also, the Potency result in assay [2] and in assay [3] was “inactive” each time.

On to `O=C(O[C@H]1[C@@H]2C[C@@H]3OC[C@@](O)([C@H]2[C@H](O[C@@H]2O[C@H](CO)[C@@H](O)[C@H](O)[C@H]2O)O3)[C@@H]1O)c1ccccc1`, for which the activation in assay [1] is 5.36%. Besides, the Potency entry in assay [2] and in assay [3] was “inactive” throughout.

Consider `CO[C@@H]1CC[C@H](OC[C@]2(COC(=O)c3ccc(C)[nH]3)[C@H](OC(C)=O)CC[C@@]3(C)[C@@H]4CC=C(C)[C@@H](C5=C(O)C(=O)OC5O)[C@]4(C)CC[C@@H]32)O[C@H]1C` (stereo partly drawn), for which the activation in assay [1] is 0%. Also, the Potency entry in assay [2] and in assay [3] was “inactive” each time.

With `CC1(C)CC[C@]2(C(=O)O)CC[C@]3(C)C(=CCC4[C@@]5(C)CC[C@H](O[C@@H]6O[C@H](C(=O)O)[C@@H](O)[C@H](O)[C@H]6O)C(C)(C)C5CC[C@]43C)C2C1` (stereo partly drawn), in assay [1], the activation is 11.5%. Besides, the Potency result in assay [2] and in assay [3] was “inactive” throughout.

For the compound `COc1ccc(C2Oc3c(OC)cc(CCCO)cc3C2COC2OC(CO)C(O)C(O)C2O)cc1OC` (stereo not drawn), in assay [1], the activation was -3.82%. Besides, the Potency result in assay [2] and in assay [3] was “inactive” in each case.

Turning to `COc1ccc(CNC(=O)c2sc3nc(C)cc(C)c3c2N)cc1`, the activation in assay [1] is -8.11%. In addition, the Potency entry in assay [2] and in assay [3] was “inactive” throughout.

Consider `C[C@H](O)C(O)(C(=O)OCc1ccccc1NC(=O)CCC(N)C(=O)O)[C@H](C)O` (stereo partly drawn), for which, in assay [1], the activation was -24.4%. In addition, the Potency entry in assay [2] and in assay [3] was “inactive” each time.

Regarding `C=C1CC[C@@H]2C(C)(C)CCC[C@@]2(C)[C@@H]1CC/C(=C/C(=O)OC)COC(C)=O`, in assay [1], the activation is -31.3%. The Potency entry in assay [2] and in assay [3] was “inactive” in each case.
